# This is a sample that favours compounds with a hit; in the whole collection about 5.7% have one here.
# IL1B secr inh: qHTS for Inhibitors of Inflammasome Signaling: IL-1-beta AlphaLISA Primary Screen; 360,000 tested, 4.7% active; THP-1 LPS/ATP IL-1B secretion, AlphaLISA, 16 h; active compounds read low; activity change, % at 57.5 µM; in the data active means activity change below about -50%; inconclusive means mostly about -30% to -49%
#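 Secreted IL-1B measured by AlphaLISA bead assay after 16 h compound exposure of THP-1 cells; compounds (final up to 57.5 uM) added 1 h before LPS (250 ng/mL) and ATP (1.25 mM) stimulation; lower signal means less secretion.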
# ATXN viability: Viability Counterscreen for Primary qHTS for Inhibitors of ATXN expression. S2 cells (HEK-293 line with an ATXN2-luciferase reporter) viability, CellTiter-Fluor protease fluorescence, 24 h. Potency, µM (doses to about 56.7 µM), hits mostly cytotoxic. 400,000 tested, 0.49% active. AID 651635, 2014; further: nearly all actives have a fitted effect of over 40% in size
# ATXN2 expr inh: Primary qHTS for Inhibitors of ATXN expression | 360,000 tested, 0.72% active | AID 1745845, 2022 | Potency, µM (doses to about 57 µM), most hits filed as inhibitors | HEK-293 ATXN2-luciferase reporter, luminescence, 24 h; further: nearly all actives have a fitted effect of over 55% in size
#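 ATXN2-luciferase reporter cells (luciferase flanked by upstream and downstream ATXN2 gene portions) were treated 24 h at 37 °C with compounds at up to 57 uM. SteadyGlo luminescence gave expression; GF-AFC fluorescence gave viability.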
# TGFb SMAD3 inh: qHTS for Inhibitors of TGF-b; HepG2 CAGA-GFP TGF-b/SMAD3 reporter, GFP fluorescence, 18 h; TGF-beta stimulated, 500 pg/mL final; 410,000 tested, 1.2% active; Potency, µM (top dose mostly 46.1 µM), actives largely listed as inhibitors; further: nearly all actives have a fitted effect of over 65% in size
#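 Inhibition of TGF-beta-driven CAGA-GFP reporter expression in HEPG2 cells is measured by cellular GFP fluorescence after 18 h stimulation with 500 pg/mL recombinant TGF-beta in 1% FBS medium at 37 degrees C.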
# HepG2 tox: qHTS for Inhibitors of TGF-b: Cytotox Counterscreen; HepG2 CAGA-GFP viability, ATP luminescence, 18 h; Potency, µM (titrated, usually from 46.1 µM), hits mostly cytotoxic; 410,000 tested, 0.76% active
#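 HepG2 CAGA-GFP cells (1000/well, DMEM with 1% FBS) received compound, then TGF-beta at 500 pg/mL final, and were incubated 18 hours at 37 degrees C. Viability was read by CellTiter-Glo luminescence. Media-only wells were set as complete cell-killing and DMSO as no toxicity.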
# Numbers stand for hits; . = inactive; ? = inconclusive; / = not tested or not shown; ! = not active in a repeat; [ ] = another dose, or the depositor's remark. Unless noted, the call rests on the fitted dose curve; in most records, active means well fitted curve in the direction sought with a large enough effect; inconclusive means small, poorly fitted or top-dose-only effect, or another doubt; inactive means no such curve, though single readings can be large; an effect the other way counts as inactive or inconclusive.
SMILES,IL1B secr inh,ATXN viability,ATXN2 expr inh,TGFb SMAD3 inh,HepG2 tox
COc1ccc2nc(NN=C(C)c3ccccn3)cc(C)c2c1,-102,7.5µM,?,1.1µM,.
CCN(CC)c1nn2c(=O)c(C(=O)NCc3cccc(C)c3)cnc2s1,/,/,/,.,.
CCOC(=O)c1cc(-c2ccccc2)n(CCCC(=O)Nc2cccc(Cl)c2C)c1C,/,/,/,11µM,.
CC(Sc1nc(NC(C)(C)C)nc(N(C)C)n1)C(=O)Nc1ccccc1 (stereo not drawn),-102.3,.,.,.,.
CCOc1ccc(N2CC(c3nc4ccccc4n3CCCCOc3ccc(OC)cc3)CC2=O)cc1 (stereo not drawn),/,?,?,?,.
O=C(Nc1ccc(C(F)(F)F)cc1)c1ccccc1,.,.,.,?,.
COCCCn1c(-c2ccc(S(=O)(=O)N3CCOCC3)cc2)csc1=Nc1ccccc1,.,?,32µM,.,.
CC(C)C(=O)N1CCN(c2ccc(NC(=O)COc3ccccc3[N+](=O)[O-])cc2)CC1,-90,?,?,.,.
Cc1ccnc2c(Cl)c(Cl)ccc12,/,/,/,.,.
Cc1ccc(OCc2nc(C#N)c(NCc3ccco3)o2)cc1,-54,.,.,.,.
Cc1ccc(-c2noc(C3CCCN(S(=O)(=O)c4ccc(S(=O)(=O)N(C)C)cc4)C3)n2)o1 (stereo not drawn),.,.,.,.,.
O/N=C1/CC/C(=N\O)c2nn(-c3ccccc3)nc21,-65,.,.,.,.
CCC(C)N(CC(=O)Nc1cccc(C)c1C)C(=O)CCl (stereo not drawn),-110,/,3µM,22µM,.
COc1ccc(CCNC(=O)Cc2c(C)c3cc4c(C(C)(C)C)coc4c(C)c3oc2=O)cc1OC,/,/,/,.,.
Cc1ccc(C)n1N1C(=O)/C(=C\c2ccc(Cl)cc2)SC1=S,-91,.,.,.,.
CCS(=O)(=O)Nc1ccc(C2=NN(C(=O)c3ccco3)C(c3ccc(Cl)o3)C2)cc1 (stereo not drawn),-63,.,.,.,.
COc1ccc(SC[C@H](Cc2ccccc2)N2CC[C@@H](C(C)(C)C)CCC2=O)cc1,-51,?,.,?,.
COc1cccc2nc3c(C(=O)NCCN(C)C)cccc3cc12,-97,?,?,?,.
O=C(NCCc1nnc2n1CCN(Cc1ccc3c(c1)CCO3)CC2)c1ccco1,/,.,/,/,/
C=CC(=O)Nc1sc2c(c1C(N)=O)CCCC2,-109,?,?,16µM,.
COc1cccc(CN2CCC3(CCC(CNC(=O)c4ccccc4)O3)CC2)c1 (stereo not drawn),/,.,/,/,/
COc1cc(/C(C#N)=C/c2ccccc2)c([N+](=O)[O-])cc1OC,-83.3,?,.,.,.
C#CCOCCOCCOCCNc1nc(N2CCN(C(=O)[C@H]([C@@H](C)CC)n3cc([C@@H](N)CC(C)C)nn3)CC2)nc(N2CCN(C(=O)[C@H](Cc3cc4ccccc4[nH]3)n3cc([C@@H](N)Cc4ccc(O)cc4)nn3)CC2)n1,-57,?,.,.,.
COc1ccc(-c2csc(NC(=O)CN3C(=O)C4CCCCC4C3=O)n2)cc1OC (stereo not drawn),.,.,.,.,.
O=C1c2cccnc2C(=O)N1CO,.,.,.,.,.
SMILES,IL1B secr inh,ATXN viability,ATXN2 expr inh,TGFb SMAD3 inh,HepG2 tox
COc1cccc(Oc2nc(N)ncc2[N+](=O)[O-])c1,-73,.,.,.,.
COc1ccc(C2=CC(=O)C[C@H](c3ccc(OC)c(OC)c3)C2)cc1,.,.,.,.,.
COc1ccc(N2CCN(CCS(=O)(=O)c3cc(Cl)ccc3Cl)CC2)cc1,.,.,.,?,.
Cc1ccc(S(=O)(=O)N2CCCC(c3nc(-c4ccc(C)o4)no3)C2)cc1 (stereo not drawn),-73.1,.,.,.,.
OC(COc1ccc(Br)cc1)CN1CCOCC1 (stereo not drawn),.,.,.,.,2.82µM
Cc1ccc(-c2nn(-c3ccccc3)cc2/C=N/NC(=O)CSc2nnc(C)n2-c2ccccc2)cc1,-62,.,.,?,.
COc1ccc(-c2cc(C(F)(F)F)nc(S(C)(=O)=O)n2)cc1,-102,18µM,?,3.5µM,.
COc1ccc(OCC(O)Cn2c(=N)n(CCN3CCOCC3)c3ccccc32)cc1 (stereo not drawn),-62,.,.,.,.
Cc1ccc2oc3nc(C)c(C(=O)O)cc3c(=O)c2c1,.,.,.,?,11µM
Clc1cccc(OCCN2CCN(CCOc3cccc(Cl)c3)CC2)c1,-85.4,?,?,?,.
COc1ccc(-c2cnc(N)nc2-c2ccc(OC)cc2)cc1,.,.,.,.,.
CCN(CC)CCNC(=O)C1CCN(S(=O)(=O)c2c(C)noc2/C=C/c2ccccc2F)CC1,-69,?,13µM,?,14µM!
Cc1ccccc1OCCC(=O)OCC(=O)Nc1ccc(N2CCOCC2)cc1,-62,.,.,.,.
COc1ccc(CN2CCN(C(=O)c3cccs3)CC2)cc1,-87,.,.,.,.
Clc1ccc(CNc2ncnc3nc[nH]c23)cc1,/,/,/,.,.
Oc1cccc(/C=N/NC(=S)NCCN2CCOCC2)c1O,.,.,/,.,.
COc1ccc(CN(C)S(=O)(=O)c2nnc(NC(=O)C(C)C)s2)cc1OC,/,/,/,.,.
C=CCSc1nsc(NC(=O)Nc2ccc(F)cc2)n1,-88,8.9µM,?,6.3µM,.
CN(CC(=O)Nc1ccc(Cl)c(C(F)(F)F)c1)C(=O)c1cc(-c2ccncc2)nc2ccccc12,-96,?,?,.,.
CCOC(=O)c1ccc(N2CCN(c3cc(C)ccc3C)CC2)c(NC(=O)Nc2ccccc2)c1,/,/,/,.,.
CC(C)OCCCNC(=O)CSc1c2c(nc3ccc(Cl)cc13)CCCC2,/,/,/,11.2µM,.
c1ccc(-c2noc(-c3ccncc3)n2)nc1,.,.,.,.,10µM
COc1ccccc1N1CCN(C(CNC(=O)C(=O)NCCc2ccccc2)c2cccnc2)CC1 (stereo not drawn),/,?,?,.,.
COC(=O)c1c(SCC(=O)Nc2ccccc2OC)[nH]c2ccccc2c1=O,/,?,.,?,.
CC(OC(=O)c1ccc(Cl)nc1)C(=O)NC1(C#N)CCCCC1 (stereo not drawn),.,.,.,.,.
CC(OC(=O)c1ncc(Cl)c(Cl)c1Cl)C(=O)NC1(C#N)CCCCC1 (stereo not drawn),-92.4,.,.,.,.

# Screening results as filed in PubChem.
